NIH3T3 tox: Cytotoxic Profiling in NIH 3T3 Cell Line of Diverse Libraries Using Quantitative High-Throughput Screening; NIH 3T3 viability, CellTiter-Glo ATP luminescence, 48-72 h; Potency, µM (titrated, usually from 96.7 µM), for inactives: top-dose activity change, negative = cytotoxicity, most hits filed as inhibitors; 4.3% of 94,000 active; further: potency means the concentration at half of the fitted maximal effect; nearly all actives have a fitted effect of over 55% in size
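ATP-dependent luminescence (CellTiter-Glo) served as the viability signal for NIH 3T3 cells treated with compound for 48 or 72 hr at 37 °C.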
HEK293 viab: GF-AFC viability counterscreen for inhibitors of alpha-synuclein gene (SNCA) expression; Potency, µM (doses to about 57.1 µM), inactives show at the top dose activity change, negative = cytotoxicity, hits mostly cytotoxic; HEK-293-SNCA-luc viability, GF-AFC fluorescence, 24 h; 0.12% of 150,000 active; AID 1671193, 2021;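 further: potency means the concentration at half of the fitted maximal effect; 0% = DMSO-treated cells and -100% = medium-only wells without cells; nearly all actives have a fitted effect of over 30% in size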
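Cytotoxicity counterscreen: after 24 h compound treatment of genome-edited SNCA-luciferase HEK-293 cells, live-cell protease substrate GF-AFC read by fluorescence after 30 min; activity scaled between DMSO (0%) and medium-only (-100%), curves Hill-fitted.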
IP6K1 inhibitor: Primary qHTS assay for small molecule inhibitors of Inositol hexaphosphate kinase 1 (IP6K1) | activity change, % (series mostly up to about 58 µM) | 0.81% of 140,000 active | IP6K1 kinase, ADP-Glo luminescence, 2 h; active compounds read low; in the data active means activity change below about -25%
Target sequence (Q92551 whole entry, looked up): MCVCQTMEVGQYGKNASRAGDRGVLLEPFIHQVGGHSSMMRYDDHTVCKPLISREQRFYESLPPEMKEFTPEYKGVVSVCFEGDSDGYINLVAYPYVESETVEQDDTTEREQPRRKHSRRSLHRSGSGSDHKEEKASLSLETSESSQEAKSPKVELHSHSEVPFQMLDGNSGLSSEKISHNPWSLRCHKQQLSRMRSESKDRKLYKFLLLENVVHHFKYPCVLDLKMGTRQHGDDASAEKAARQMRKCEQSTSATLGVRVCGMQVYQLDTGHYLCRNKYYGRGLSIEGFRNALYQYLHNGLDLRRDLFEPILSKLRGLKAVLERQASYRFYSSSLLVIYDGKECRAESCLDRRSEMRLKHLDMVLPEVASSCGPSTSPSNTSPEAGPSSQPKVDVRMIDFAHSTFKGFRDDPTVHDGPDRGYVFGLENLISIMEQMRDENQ
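ADP-Glo luminescence measures ADP made by human IP6K1 during a 2 h RT reaction with ATP/IP6 (mix at 1.3 mM/130 uM); top library doses 57.5 and 19.1 uM final.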
SNCA expr inh: Primary qHTS assay for inhibitors of alpha-synuclein gene (SNCA) expression; HEK-293 SNCA-luciferase knock-in, luminescence, 24 h; Potency, µM (doses to about 57.2 µM), for inactives: at the top dose activity change, negative = inhibition, actives largely listed as inhibitors; 0.17% of 140,000 active;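 further: potency means the concentration at half of the fitted maximal effect; plate controls were DMSO cells for no effect and cell-free wells for full effect; nearly all actives have a fitted effect of over 45% in size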
Luciferase inh: Firefly luciferase inhibition profiling of diverse chemical library using quantitative high-throughput screening; Potency, µM (highest dose often 115 µM), most hits filed as inhibitors; Luciferin 4-monooxygenase (Photinus pyralis), P08659; 2.5% of 76,000 active; purified P. pyralis luciferase, luminescence, biochemical; further: potency means the concentration at half of the fitted maximal effect; nearly all actives have a fitted effect of over 65% in size
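Inhibitors were tested against purified firefly luciferase in a biochemical, low-substrate format (both substrates at 10uM) and luminescence measured with a CCD imager.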
HEK cytotox: Cytotoxic Profiling in HEK 293 Cell Line of Diverse Libraries Using Quantitative High-Throughput Screening | HEK 293 viability, ATP luminescence (CellTiter-Glo), 48-72 h | Potency, µM (titrated, usually from 115 µM), without a hit: top-dose activity change, negative = cytotoxicity, actives largely listed as inhibitors | AID 1345083, 2018 | 6.6% of 94,000 active; further: potency means the concentration at half of the fitted maximal effect; nearly all actives have a fitted effect of over 60% in size
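HEK 293 seeded at 250 cells/well receive compound via pintool. After 48 or 72 hr at 37 degree Celsius, 5% CO2 and 95% humidity, CellTiter-Glo is dispensed and luminescence read following 10 min at room temperature.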
* = called active by the depositor; i = inactive; ? = inconclusive; nt = not tested or not shown; [ ] = remark or other dose. Shown are actives, neighbours in structure and some others; about 7.3% of the full set was active somewhere. Unless noted, the call rests on the fitted dose curve; in most records, active means well fitted curve in the direction sought with a large enough effect; inconclusive means small, poorly fitted or top-dose-only effect, or another doubt; inactive means no such curve, though single readings can be large; an effect the other way counts as inactive or inconclusive. Unless noted, on the % scale 0 is the no-effect control and ±100 the full control effect.

SMILES	NIH3T3 tox	HEK293 viab	IP6K1 inhibitor	SNCA expr inh	Luciferase inh	HEK cytotox
O=C([C@H]1CCC[C@H](O)C1)N1CCN(Cc2ccc(C(F)(F)F)cc2)CC1	-23.3%	5.7%	-4.6	-14.4%	i	?
COc1ncccc1-c1cnc2[nH]cc(CC(=O)NC3CC3)c2c1	25.1µM*	-14.8%[87.6 µM]	-16.5	42.4%[87.6 µM]	i	?
Cc1noc(C)c1Cc1ccc(C(=O)N2CCC(C)(c3noc(-c4ccccn4)n3)CC2)o1	?	-13.6%	11.0	-16.1%	i	44.7µM*
CC(C)CCN1CCc2c(n(CCOc3ccccc3)n(-c3ccccc3)c2=O)C1	100µM*	?	-9.8	?	i	?
CCCCNc1ncc(C(=O)O)c(C)n1	3.3%	-3.4%	0.8	5.3%	i	-6.4%
CCC(C)NC(=O)N1CC(Oc2ccccc2-c2nc(-c3ccccc3)no2)C1 (centres undefined)	35.5µM*	?	15.7	?	?	?
CC(C)NC(=O)c1cn2cc(-c3ccc(F)cc3)sc2n1	?	2.3%[87.6 µM]	13.2	14.9%[87.6 µM]	nt	?
COCCNc1ncc(-c2ccsc2)c2c1OCC2	?	4.8%[87.6 µM]	5.8	95.1%[87.6 µM]	22.4µM*	?
CC1=C[C@@H](CNC(=O)c2cnccn2)[C@H](C(C)C)C[C@H]1CC(=O)O	-22.9%[138 µM]	-2.1%[87.6 µM]	1.4	19.2%[87.6 µM]	i	0.9%[172 µM]
CC1(c2ccccc2)N(Cc2ncccn2)C(=O)OC12CCN(C(=O)Cc1ccc3c(c1)OCO3)CC2 (centres undefined)	39.8µM*	12.0%	-4.0	-0.2%	i	-18.5%
C[S+](=O)([O-])NC1CCN(Cc2ccc(-c3ccsc3)cc2)C1 (centres undefined)	?	4.9%	1.5	-13.5%	nt	?
Cc1cccc(Cl)c1NC(=O)CN1C(=O)NC2(CCC(C)CC2)C1=O (centres undefined)	-6.6%	-4.8%	-2.0	20.9%	i	-10.2%
O=C(c1ccc(F)c(Cl)c1)N1CCC(Cc2nc(-c3cnccn3)no2)CC1	31.6µM*	-8.1%	-22.5	?	i	?
COc1ccc2cc(C(=O)N3C[C@@H](CO)[C@H](c4ccccn4)C3)[nH]c2c1	?	-18.7%	0.0	?	i	1.5%
O=C(NCc1ccccc1)C1CN(c2ccnc3ccnn23)C1	?	0.9%[87.6 µM]	2.3	-15.8%[87.6 µM]	nt	?
Cc1cccc(C(=O)N2CCC3(CC2)CC(CC(=O)N2CCOCC2)CCO3)c1 (centres undefined)	-16.6%	-5.3%	24.7	-18.3%	i	-6.3%
CC(=O)N1CCC2(COc3ncccc3[S+](=O)([O-])N2)C1 (centres undefined)	-22.3%	0.4%	10.1	24.4%	nt	-24.0%
Cc1ccc(-c2nnc3ccc(N(C)c4cccc(C)c4)nn23)nc1	?	-11.8%[87.6 µM]	-14.9	?	i	56.2µM*
O=C(Nc1cccc(F)c1)N1Cc2[nH]cnc2C[C@H]1c1nc(-c2ccc3c(c2)OCO3)no1	?	-26.5%	11.7	?	i	?
CC1=C[C@@H](CN2CCN(c3cnccn3)CC2)[C@H](C(C)C)C[C@H]1Cc1nnc(-c2ccccc2)o1	?	?	-16.3	?	i	25.1µM*
c1ccc(-c2cc3c(cn2)CN(Cc2c[nH]c4ccccc24)CCN3)cc1	?	?	-7.8	56.2%[87.6 µM]	?	44.7µM*
CCN(CCNC(=O)CCc1cc2cc(OC)ccc2[nH]c1=O)Cc1ccccc1	0.2%	-1.0%	28.6	-4.5%	i	-3.4%
COC(=O)[C@@H]1[C@H]2C[C@@H]3c4[nH]c5ccccc5c4CCN3C[C@@H]2CC[C@@H]1O	nt	-0.3%	nt	-7.4%	nt	nt
O=C(c1ccc(F)cc1)N1CC(Oc2ccc(-c3nc(-c4ccccc4)no3)cc2)C1	-13.2%	-2.3%	8.1	1.0%	i	?
CNC(=O)[C@@H]1CN(C(=O)NCc2ccco2)C[C@H]1c1nc(C)no1	-2.5%	9.4%	25.4	-4.5%	i	-1.9%
SMILES	NIH3T3 tox	HEK293 viab	IP6K1 inhibitor	SNCA expr inh	Luciferase inh	HEK cytotox
CN1CCC(Cn2ccc3c(N4CCOCC4)nc(-c4cccc(C(N)=O)c4)cc32)CC1	100µM*	-8.9%[87.6 µM]	1.5	2.6%[87.6 µM]	i	?
O=C1CC2(CCN(C(=O)C3CCCN(C(=O)c4ccc(F)cc4)C3)CC2)Oc2ccccc2N1 (centres undefined)	-13.5%	-10.8%	-6.3	9.8%	nt	-14.7%
O=C(C1CCCC1)N1CCN(c2nccc(Nc3ccccc3F)n2)CC1	22.4µM*	-2.4%	8.1	21.0%	nt	?
CCC(C)NC(=O)c1cc(-c2cccc(F)c2)nc2c1cnn2C (centres undefined)	?	nt	13.4	nt	nt	89.1µM*
O=C(Nc1ccc2c(c1)OCO2)C1CN(S(=O)(=O)c2cccnc2)CC12CCCCC2 (centres undefined)	-27.1%	-26.2%	4.0	4.5%	39.8µM*	-29.8%
COc1cccc(-c2ccc(C(=O)NCCNC(=O)NC(C)C)cc2)c1	-10.4%	nt	-13.7	nt	nt	i
CO[C@H]1CN(C2CCN(C(=O)CN3CCCC3=O)CC2)[C@H]1c1cccnc1	-19.6%	-2.5%	29.7	4.6%	nt	0.3%
O=C(NCC1CCCO1)N1CCc2nc(-c3ccccc3)[nH]c2C1 (centres undefined)	-5.1%	-10.3%	9.4	20.0%	nt	i
O=[S+]([O-])(Nc1nncs1)c1ccc2c(c1)OCCN(Cc1cncc(F)c1)C2	28.2µM*	2.6%[87.6 µM]	4.1	1.7%[87.6 µM]	i	-21.8%[172 µM]
COc1ccc(OCc2nnc(C(=O)N3CCC[C@@H]3c3nc4ccccc4[nH]3)n2-c2ccccc2)cc1	11.2µM*	-29.1%	-4.4	-0.9%	i	-11.4%
Cc1cc(F)ccc1OC1CN(C(=O)c2ccccn2)C1	?	9.7%[87.6 µM]	12.5	176.1%[87.6 µM]	50.1µM*	?

Compound activity from PubChem.
